Rab9 promoter act: qHTS Assay for Rab9 Promoter Activators | 320,000 compounds, 2.8% hits | AID 485297, 2010 | Huh7 Rab9 promoter-luciferase reporter, luminescence, 24 h | Potency, µM (top dose mostly 9.22 µM), inactives show top-dose activation, negative = inhibition, most hits filed as activators; note: % of control where 0% means no effect; nearly all actives have a fitted effect of over 60% in size
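Promoter activation is measured as luciferase luminescence in Huh7 cells stably transfected with a Rab9 promoter–luciferase construct, following 24 h compound exposure at 37 °C and 10 min reagent incubation at ambient temperature.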
ELG1 repair inh: qHTS screen for small molecules that inhibit ELG1-dependent DNA repair in human embryonic kidney (HEK293T) cells expressing luciferase-tagged ELG1; HEK293T ELG1-luciferase reporter, luminescence, 16 h; DNA damage induced by 5-fluorouridine; 330,000 compounds, 2.3% hits; Potency, µM (top dose mostly 46.1 µM), for the others: at the highest dose activity change, negative = inhibition, hits mostly inhibitors; note: % is set by controls: 0 for no effect and ±100 for the full control effect; nearly all actives have a fitted effect of over 55% in size
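HEK293T cells expressing luciferase-tagged ELG1 (2,000/well) received 5-Fluorouridine plus compound or DMSO for 16 hr at 37 °C. Luciferase was read by ONE-Glo luminescence after 30 min at room temperature.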
NPC1 prom act: qHTS Assay for NPC1 Promoter Activators; Huh7 NPC1 promoter luciferase reporter, 24 h; Potency, µM (series often up to 9.22 µM), for the others: at the highest dose activation, usual class: activators; 320,000 compounds, 2.4% hits; AID 485313, 2010; note: % of control where 0% means no effect; nearly all actives have a fitted effect of over 60% in size
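Stable NPC1-promoter luciferase Huh7 line; cpd (DMSO) 24 h, 37 °C, 5% CO2; Amplite luciferase reagent 10 min RT; luminescence readout. qHTS format.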
ELG1 genotoxic: qHTS screen for small molecules that induce genotoxicity in human embryonic kidney (HEK293T) cells expressing luciferase-tagged ELG1; Potency, µM (top dose mostly 46 µM), for inactives: at the top dose activity change, positive = activation, actives largely listed as activators; 330,000 compounds, 1.3% hits; HEK293T ELG1-luciferase reporter, luminescence, 16 h; note: % of control where 0% means no effect; nearly all actives have a fitted effect of over 60% in size
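Luminescence read-out: rising ELG1-luciferase signal, reflecting elevated ELG1 protein under genetic stress, flags genotoxic compounds. Cells were treated for 16 hr at 37 °C before ONE-Glo detection.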
FLuc modulator: qHTS profiling assay for firefly luciferase inhibitor/activator using purifed enzyme and Km concentrations of substrates (counterscreen for miR-21 project). Luciferin 4-monooxygenase (Photinus pyralis), P08659. purified FLuc, Km substrates, luminescence inhibition. Potency, µM (highest dose often 57.5 µM), for the others: top-dose activity change, negative = inhibition, usual class: inhibitors. 360,000 compounds, 6.9% hits. AID 588342, 2011;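 note: plate controls were vehicle for no effect and reference inhibitor for full effect; nearly all actives have a fitted effect of over 55% in size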
Target sequence (P08659 whole entry, looked up): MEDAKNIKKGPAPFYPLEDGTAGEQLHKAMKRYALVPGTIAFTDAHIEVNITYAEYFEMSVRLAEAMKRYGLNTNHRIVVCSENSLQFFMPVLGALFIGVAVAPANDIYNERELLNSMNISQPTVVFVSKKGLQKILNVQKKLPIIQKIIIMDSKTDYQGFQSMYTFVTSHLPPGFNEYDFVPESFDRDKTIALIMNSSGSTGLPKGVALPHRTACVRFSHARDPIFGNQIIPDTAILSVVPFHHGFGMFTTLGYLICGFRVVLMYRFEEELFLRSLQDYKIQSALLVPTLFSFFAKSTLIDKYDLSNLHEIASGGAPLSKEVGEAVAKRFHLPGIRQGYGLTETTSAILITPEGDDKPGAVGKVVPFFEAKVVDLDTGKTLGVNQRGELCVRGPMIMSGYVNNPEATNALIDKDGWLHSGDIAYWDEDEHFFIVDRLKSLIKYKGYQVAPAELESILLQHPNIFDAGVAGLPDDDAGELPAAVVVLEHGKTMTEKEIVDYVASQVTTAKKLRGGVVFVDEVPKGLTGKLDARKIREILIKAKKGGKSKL
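Purified P. pyralis luciferase, 10 nM final, with Km-level 10 uM D-luciferin and 10 uM ATP in 50 mM Tris acetate pH 7.5, 10 mM Mg acetate, 0.01% Tween-20, 0.05% BSA; 6-point qHTS titration about 60 µM downward; luminescence read.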
SMN2 splice enh: qHTS Assay for Enhancers of SMN2 Splice Variant Expression | HEK293 SMN2-luciferase splicing reporter, luminescence, 30-36 h | Potency, µM (doses to about 46.1 µM), inactives show at the top dose activity change, positive = activation, most hits filed as activators | 210,000 compounds, 2.8% hits | AID 1458, 2008; note: % of control where 0% means no effect; nearly all actives have a fitted effect of over 55% in size
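qHTS luciferase splicing reporter: luminescence rises when SMN2 exon 7 is included in transfected HEK293 cells. Compound exposure lasted 30-36 h at 37C, with 4.5 mM final sodium butyrate as control, followed by a ONE-Glo read.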
Starred values were filed as active, the others as inactive; u = inconclusive; x = no result given; [ ] = dose if it differs, or a comment. Rows were chosen to be rich in hits. Some 9.2% of all compounds tested hit in one or more screens of this group. Calls come from the whole dose curve; as a rule, active = well fitted curve in the direction sought with a large enough effect; inconclusive = small, poorly fitted or top-dose-only effect, or another doubt; inactive = no such curve, though single readings can be large; an effect the other way counts as inactive or inconclusive. Potency is the fitted concentration of half-maximal effect.

SMILES	Rab9 promoter act	ELG1 repair inh	NPC1 prom act	ELG1 genotoxic	FLuc modulator	SMN2 splice enh
Nc1cccc(-c2cnc3ccccc3n2)c1	u	u	2.5µM*	9.2µM*	7.6µM*	x
CCOC(=O)c1sc(NC(=O)C(OC(C)=O)c2ccccc2)nc1C (stereo not given)	5%	u	-3%	10%	0%	35µM*
Cc1ccccc1NC(=O)c1cnc2sc(N3CCCC3)nn2c1=O	x	x	x	x	0%	x
CCOC(=O)C(C)n1cnc2c(oc3ccccc32)c1=O (stereo not given)	8%	25%	11%	4%	-19%	-11%
Cc1ccc(Cn2ccnc2SCC(=O)Nc2ccc3c(c2)OCO3)cc1	x	x	x	x	-14%	x
Cc1ccccc1NC(=O)Nc1csc2c1CCCC2	x	x	x	x	u	5%
CC(OC(=O)c1cccnc1Cl)C(=O)Nc1ccc2c(c1)OCO2 (stereo not given)	x	u	x	-5%	x	x
CC(C)(C)c1ccc(C(=O)c2cn[nH]c2-c2ccccc2O)cc1	u	u	u	12%	11µM*	x
CC(OC(=O)CNC(=O)c1ccc(F)cc1)C(=O)Nc1ccc(S(=O)(=O)N2CCOCC2)cc1 (stereo not given)	-1%	-2%	2%	-2%	x	x
CCCCOC(=O)c1ccc(NC(C)=O)cc1	1%	u	19%	3%	u	15%
CC1=NN(C(N)=S)C(=O)C1N=Nc1c(Cl)cc([N+](=O)[O-])cc1Cl (stereo not given)	u	u	u	9%	13µM*	x
CCOc1ccc(C(=O)NCCn2cc(SCC(=O)Nc3cc(C)on3)c3ccccc32)cc1	1%	u	0%	-4%	12µM*	-23%
Cc1ccc(CNC(=O)c2ccc(Cn3c(SCc4ccccc4F)nc4cccnc43)cc2)cc1	x	x	x	x	6.7µM*	x
CCCCCOc1ccc(NC(=O)Cn2c(-c3cncs3)nc3ccccc32)cc1	x	x	x	x	1%	32%
CCCOc1ccc(/C=C/C(=O)Nc2ccc([N+](=O)[O-])cc2)cc1	-37%	u	-31%	-6%	-9%	x
Cc1ccc(-c2nnc(N(C)C(=O)c3cccnc3)s2)cc1	3.5µM*	u	3.2µM*	17%	8.5µM*	27%
CCOCc1c(C(=O)Nc2cc(OCC)c(N3CCOCC3)cc2OCC)oc2ccccc12	-5%	13µM*	-7%	-9%	0%	-59%
CCC(=O)Nc1ccc(-c2nnc(SCc3ccc(C(=O)Nc4nccs4)cc3)n2CC)cc1	x	u	3%	-2%	11µM*	-7%
O=C(Cn1c(=O)nc(-c2ccccc2)c2cc(Cl)ccc21)NCc1ccccc1	x	x	x	x	-13%	x
O=C(c1cccn1-c1nnc(N2CCCCC2)s1)N1CCN(c2ccc(Cl)cc2)CC1	x	x	x	x	-4%	x
O=C(NCc1ccccc1)c1ccccc1-c1nc2ccccc2[nH]1	5%	19%	-4%	0%	-3%	-25%
Cc1ccc(NC(=O)CSc2nncc3ccccc23)cc1	3%	0%	-6%	0%	-25%	x
COc1ccc(-c2c(C)nn3c(C(F)(F)F)cc(-c4ccc(Br)cc4)nc23)cc1	x	x	x	x	-7%	-5%
CCN(CC)S(=O)(=O)c1cccc(C(=O)N/N=C/c2ccc([N+](=O)[O-])o2)c1	-4%	u	-12%	-14%	0%	-5%
CC1CCc2c(C(=O)Nc3cccc(-c4nn[nH]n4)c3)csc2C1 (stereo not given)	u	u	16%	u	2.7µM*	x
SMILES	Rab9 promoter act	ELG1 repair inh	NPC1 prom act	ELG1 genotoxic	FLuc modulator	SMN2 splice enh
Cc1ccc(NC(=O)c2ccc3c(=O)n4c(nc3c2)CCC4)cc1F	2.5µM*	u	3.2µM*	u	x	x
O=C(Nc1ccc(OC(F)(F)F)cc1)c1n[nH]c(Cn2cncn2)n1	0%	2%	-2%	2%	12µM*	3%
CCc1ccc(NCc2nc3ccccc3c(=O)[nH]2)cc1	2.8µM*	u	u	3.3µM*	11µM*	10µM*
CC(C)C(c1nnnn1Cc1cccs1)N1CCN(C(=O)c2ccco2)CC1 (stereo not given)	-20%	6.5µM*	-27%	6%	0%	x
O=C1C(CCC(O)c2ccc(F)cc2)C(c2ccc(O)cc2)N1c1ccc(F)cc1 (stereo not given)	x	x	x	x	x	2%
CCCn1nc(C(=O)NC2CC2)c2ccccc2c1=O	0%	18%	-3%	2%	3%	x
CCCCn1c(=O)nc2n(-c3ccc(Br)cc3)c3ccccc3cc-2c1=O	x	x	x	x	-4%	x
COC(=O)c1cn(-c2ccccc2)nc1-c1ccc(OC)c(OC)c1	0%	u	5%	-1%	21µM*	x
CCOc1cc(CNCCSc2nnnn2-c2ccccc2)ccc1OC	x	x	x	x	-1%	x
Cc1nc(NC(=S)Nc2ccccc2)sc1C	u	u	u	15%	2.7µM*	16µM*
Cc1oc(-c2ccccc2)cc1C(=O)Nc1cccc(/C=C/C(=O)O)c1	-1%	0%	-1%	1%	15µM*	3%
Cc1ccc(C(=O)/C=C\C(=O)c2ccc(C)cc2)cc1	0%	u	-8%	u	u	24%
COC(=O)c1ccc(NC(=O)CCN2CCCCC2)cc1	1%	-12%	-1%	-6%	10%	-10%
O=C(NN1CCOCC1)c1cc(-c2cccs2)nc2ccccc12	0%	-11%	5%	-4%	-18%	17%
COc1ccc(NS(=O)(=O)c2cc(NC(=O)c3cccc(OCc4c(C)noc4C)c3)ccc2OC)cc1	-6%	u	-18%	-1%	7%	-12%[1.84 µM]
S=C(NCc1ccco1)Nc1ccc(Cl)cc1Cl	19%	u	16%	17%	u	-24%
CCc1cccc(C)c1NC(=O)C1CCCO1 (stereo not given)	-3%	3%	0%	4%	1%	-8%
COc1cccc(-c2cc(C(=O)N3CCOCC3)no2)c1	1.4µM*	u	1.3µM*	u	8.5µM*	x
COC(=O)CNC(=O)[C@@]1(Cc2ccccc2)C=C[C@@H](C)N1C(=O)c1ccccc1	x	x	x	x	x	13µM*
Cc1ccc(C)c(/C=N/Nc2nc3ccccc3c(=O)n2O)c1	2%	19%	6%	4%	13µM*	x
COC(=O)c1ccc(C2c3c(oc4ccc(C)cc4c3=O)C(=O)N2Cc2ccc3c(c2)OCO3)cc1 (stereo not given)	x	x	x	x	0%	-2%
CCOC(=O)N1CCC(NC(=O)c2cc3c(C)nc4ccccc4c3o2)CC1	1%	13µM*	-4%	-11%	-2%	-34%

Source: PubChem (National Center for Advancing Translational Sciences (NCATS))
